# High-throughput results: PubChem, National Center for Advancing Translational Sciences (NCATS)
# ALOX12 inh: Primary qHTS assay for inhibitors of human arachidonate 12S-lipoxygenase (ALOX12): Round 2. purified 12hLO, xylenol orange hydroperoxide absorbance. 580,000 tested, 1.1% active. Potency, µM (series often up to 108 µM), most hits filed as inhibitors. Polyunsaturated fatty acid lipoxygenase ALOX12 (Homo sapiens), P18054
#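 Purified human 12hLO (150 nM final) in 25 mM Hepes, 0.01% Triton X-100, pH 7.0 was preincubated 15 min at room temperature with compound. Then 40 uM arachidonic acid was added, 30 min. Hydroperoxide was read by Fe-XO absorbance ratio 573/405 nm.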
# HP1b binding inh: HTS for Inhibitors of HP1-beta Chromodomain Interactions with Methylated Histone Tails; Chromobox protein homolog 1 (Homo sapiens), P83916; AlphaScreen HP1-beta / biotin-H3K9me3 peptide binding; Potency, µM (top dose mostly 114 µM), hits mostly inhibitors; 390,000 tested, 0.56% active; AID 540317, 2011; further: nearly all actives have a fitted effect of over 70% in size
#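 AlphaScreen: HP1-beta (50 nM) preformed 30 min with biotin-H3(1-18)K9me3 peptide (50 nM) in PBS pH 7.4, 0.01% Tween-20. Compound added for 30 min at RT, then streptavidin donor/nickel chelate acceptor beads (10 ug/mL) for 30 min.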
# JMJD2A Tudor: qHTS Assay for Inhibitors of JMJD2A-Tudor Domain; Lysine-specific demethylase 4A (Homo sapiens), O75164; AlphaScreen JMJD2A-Tudor / H3K4me3 peptide binding; Potency, µM (titrated, usually from 114 µM), hits mostly inhibitors; 390,000 tested, 4.4% active; further: nearly all actives have a fitted effect of over 50% in size
# Sfp PPTase inh: qHTS Assay for Inhibitors of Bacillus subtilis Sfp phosphopantetheinyl transferase (PPTase); 310,000 tested, 3.5% active; Biochemical Sfp PPTase activity, qHTS; Potency, µM, usual class: inhibitors;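 further: the enzyme is Sfp with the accession as filed and its product quenches rhodamine fluorescence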
#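 Fluorescence-quenching assay: 15 nM Sfp-PPTase preincubated 15 min at room temperature with compound, then 5 uM rhodamine-CoA and 12.5 uM BHQ-2-labelled YbbR peptide added. Fluorescence (ex 525/em 598 nm) read at start and after 30 min; difference gives rate.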
# G9a block: qHTS Assay for Inhibitors of Histone Lysine Methyltransferase G9a; G9a H3K9 monomethylation, AlphaScreen, 2 h; Potency, µM (top dose mostly 102 µM), most hits filed as inhibitors; 350,000 tested, 8.8% active; AID 504332, 2011; further: nearly all actives have a fitted effect of over 75% in size
#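 Compounds were preincubated with 20 nM G9a for 15 min, after which biotinylated H3K9 peptide (500 nM) and SAM (20 uM) started a 2 h room-temperature reaction. Monomethylated product was quantified by antibody-based AlphaScreen chemiluminescence.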
# BAZ2B block: qHTS Assay for Inhibitors of BAZ2B; AlphaScreen BAZ2B-H3K14Ac peptide displacement; Potency, µM (top dose mostly 114 µM), hits mostly inhibitors; 360,000 tested, 4.4% active; further: nearly all actives have a fitted effect of over 60% in size
# Target sequence (Q9UIF8 whole entry, looked up): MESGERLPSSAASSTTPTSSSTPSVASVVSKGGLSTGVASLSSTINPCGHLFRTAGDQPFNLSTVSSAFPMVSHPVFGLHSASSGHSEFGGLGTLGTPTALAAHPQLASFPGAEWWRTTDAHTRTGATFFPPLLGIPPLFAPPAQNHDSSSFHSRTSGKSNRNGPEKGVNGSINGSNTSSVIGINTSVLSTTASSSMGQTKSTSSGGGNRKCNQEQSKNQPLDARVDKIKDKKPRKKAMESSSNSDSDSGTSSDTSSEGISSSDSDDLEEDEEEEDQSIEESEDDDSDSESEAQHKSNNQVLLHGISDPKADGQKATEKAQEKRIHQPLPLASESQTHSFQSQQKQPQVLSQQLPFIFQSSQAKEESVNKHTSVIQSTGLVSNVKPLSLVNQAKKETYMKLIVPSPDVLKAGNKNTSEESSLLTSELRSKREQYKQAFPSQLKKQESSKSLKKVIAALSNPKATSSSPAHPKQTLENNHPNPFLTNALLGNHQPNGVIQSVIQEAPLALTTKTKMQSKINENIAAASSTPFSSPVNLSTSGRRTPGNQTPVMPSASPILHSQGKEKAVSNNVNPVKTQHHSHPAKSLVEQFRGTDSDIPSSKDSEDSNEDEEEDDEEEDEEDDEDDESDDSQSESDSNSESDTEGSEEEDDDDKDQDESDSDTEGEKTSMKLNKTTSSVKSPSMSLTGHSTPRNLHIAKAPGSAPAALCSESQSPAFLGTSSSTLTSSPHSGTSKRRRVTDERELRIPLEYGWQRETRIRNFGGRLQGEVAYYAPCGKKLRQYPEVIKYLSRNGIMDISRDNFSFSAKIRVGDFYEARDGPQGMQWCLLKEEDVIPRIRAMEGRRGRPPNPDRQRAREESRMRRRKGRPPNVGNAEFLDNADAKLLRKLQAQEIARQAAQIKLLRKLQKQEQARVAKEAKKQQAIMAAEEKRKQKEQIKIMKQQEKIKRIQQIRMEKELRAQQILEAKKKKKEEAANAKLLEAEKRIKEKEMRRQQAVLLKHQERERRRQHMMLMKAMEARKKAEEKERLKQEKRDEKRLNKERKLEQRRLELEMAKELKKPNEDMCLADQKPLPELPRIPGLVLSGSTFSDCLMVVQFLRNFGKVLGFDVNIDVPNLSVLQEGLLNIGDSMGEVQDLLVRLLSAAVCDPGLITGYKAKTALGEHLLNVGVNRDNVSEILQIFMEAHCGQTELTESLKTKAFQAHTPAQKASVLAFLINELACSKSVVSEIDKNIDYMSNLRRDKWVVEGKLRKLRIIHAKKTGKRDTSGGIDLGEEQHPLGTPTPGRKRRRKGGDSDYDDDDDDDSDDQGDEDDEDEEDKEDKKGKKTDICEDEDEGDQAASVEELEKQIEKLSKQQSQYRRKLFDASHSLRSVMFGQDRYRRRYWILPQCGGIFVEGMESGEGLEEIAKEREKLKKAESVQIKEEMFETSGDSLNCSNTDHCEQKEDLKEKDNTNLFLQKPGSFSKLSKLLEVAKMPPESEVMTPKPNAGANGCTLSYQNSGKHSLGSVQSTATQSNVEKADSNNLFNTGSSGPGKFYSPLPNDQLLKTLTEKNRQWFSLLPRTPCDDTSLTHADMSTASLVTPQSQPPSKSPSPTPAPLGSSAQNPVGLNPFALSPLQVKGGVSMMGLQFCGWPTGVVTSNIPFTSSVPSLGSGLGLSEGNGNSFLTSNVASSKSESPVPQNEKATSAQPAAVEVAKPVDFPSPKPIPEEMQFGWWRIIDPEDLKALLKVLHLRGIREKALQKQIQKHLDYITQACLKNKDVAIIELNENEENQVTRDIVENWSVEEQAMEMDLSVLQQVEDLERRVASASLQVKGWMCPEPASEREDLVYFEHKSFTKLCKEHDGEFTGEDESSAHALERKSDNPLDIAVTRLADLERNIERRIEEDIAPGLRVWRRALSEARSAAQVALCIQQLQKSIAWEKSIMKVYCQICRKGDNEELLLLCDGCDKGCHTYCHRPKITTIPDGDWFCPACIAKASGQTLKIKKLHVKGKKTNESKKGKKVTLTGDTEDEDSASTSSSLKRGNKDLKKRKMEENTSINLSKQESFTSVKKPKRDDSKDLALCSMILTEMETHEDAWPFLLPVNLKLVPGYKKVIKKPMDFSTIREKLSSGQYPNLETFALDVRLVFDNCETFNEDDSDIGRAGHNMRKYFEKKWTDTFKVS
#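 Multi-concentration screen (max 110 uM) measuring displacement of acetylated histone H3 peptide from BAZ2B by AlphaScreen, using 50 nM protein, 50 nM peptide and 10 ug/mL streptavidin donor plus Ni-chelate acceptor beads.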
# Hits are given with their value; – = inactive; ? = inconclusive; · = not tested or not shown; ! = not confirmed by another sample; [ ] = another dose, or the depositor's remark. A selection: hits, their analogues and other compounds. The true share with any hit is near 8.7%. The call rests on the fitted dose curve; in most records, active means well fitted curve in the direction sought with a large enough effect; inconclusive means small, poorly fitted or top-dose-only effect, or another doubt; inactive means no such curve, though single readings can be large; an effect the other way counts as inactive or inconclusive.
SMILES,ALOX12 inh,HP1b binding inh,JMJD2A Tudor,Sfp PPTase inh,G9a block,BAZ2B block
Oc1cc2c(cc1CN1CCN(c3ncccn3)CC1)OCO2,?,–,?,–,3.98µM,–
Nc1c(C(=O)Nc2ccc(Br)cc2)sc2nc(-c3ccncc3)ccc12,–,–,–,·,–,–
CCC(Sc1nnc(C)n1-c1ccccc1)C(=O)Nc1cc(C)on1 (stereo not drawn),–,·,·,·,·,·
COc1ccc(-c2nc3cccc(C)n3c2NCc2ccco2)cc1OC,?,–,?,–,45µM,50µM
CNC(=O)NC(=O)COC(=O)c1cc(-c2ccco2)nc2ccccc12,16µM,·,·,·,·,·
COc1cc(S(=O)(=O)N(Cc2cccc(OC)c2OC)CC2CCCO2)ccc1-n1cnnn1 (stereo not drawn),–,–,–,–,50µM,–
CCOC(=O)c1sc2nc(CSc3nc4ccccc4n3CC)[nH]c(=O)c2c1C,–,–,–,–,–,–
O=C(Cc1ccccc1)Nc1ccc(N2CCCCC2)cc1,–,–,–,–,28µM,–
FC(F)(F)c1cc(-c2ccco2)nc(NCc2ccccc2)n1,?,–,–,20µM,?,–
Cc1cc(/C=C(\C#N)c2nnc(N3CCOCC3)n2-c2ccccc2)c(C)n1-c1ccccc1,·,·,·,–,?,50µM
CCOC(=O)Nc1ccc2c(c1)C(=NNC(N)=S)c1ccccc1-2,?,–,?,·,·,·
CCc1ccc(NC(=O)Cc2c(C(=O)O)n(C)c3ccccc23)cc1,–,–,–,–,?,28µM
CN(C(=O)c1ccno1)c1nnc(-c2cnccn2)s1,–,–,–,50µM,–,–
Cc1nc(CSc2ccccc2C(=O)N2CC=C(c3ccccc3)CC2)cs1,–,·,·,·,·,·
COc1ccc(NC(=O)CN2CCN(CC(=O)Nc3ccccc3OC)CC2)c(OC)c1,–,–,–,–,?,–
Cn1c(=O)c2c(ncn2CCC(=O)Nc2ccc(Br)cc2)n(C)c1=O,–,·,·,·,·,·
O=C(NC1=C(Nc2ccc(F)cc2)C(=O)c2ccccc2C1=O)c1ccc(Cl)cc1,–,?,–,–,5µM,–
COCCCn1c(=N)c(C(=O)NCc2cccnc2)cc2c(=O)n3cc(C)ccc3nc21,–,–,–,·,–,–
Cc1cc(C(=O)N2CCCc3ccccc32)c2ccccc2n1,–,·,·,·,·,·
O=C1CSC(=S)N1c1cccnc1,–,–,–,?,–,–
O=C(NC(=S)Nc1ccccc1O)c1ccc(-c2ccc(Cl)cc2)o1,?,–,–[11.4 µM],–,–[2.33 µM],–
O=C(N/N=C/c1cccc(F)c1)c1cc(-c2ccco2)nc2ccccc12,–,28µM,?,–,?,6.3µM
CN(CC1CCOC1)C(=O)c1cccs1 (stereo not drawn),–,·,·,·,·,·
CCCS(=O)(=O)c1c(S(=O)(=O)CCC)c2c(C)cccn2c1C(=O)OC,–,–,?,79µM,32µM,–
CNC(=O)c1c(NC(=O)CCS(=O)(=O)c2ccc(Cl)cc2)sc2c1CCN(C(=O)OC)C2,–,–,–,·,50.1µM,–
SMILES,ALOX12 inh,HP1b binding inh,JMJD2A Tudor,Sfp PPTase inh,G9a block,BAZ2B block
CCc1cc(C(=O)OC)c(NC(=O)CN2CCN(C(=O)c3ccco3)CC2)s1,–,–,–,–,·,–
O=C(NC(C(=O)N1CCCC1)C1CCN(C(=O)c2ccccc2)CC1)c1ccc(F)cc1 (stereo not drawn),–,·,·,·,·,·
COCC(C)n1c(C)cc(C(=O)CSc2nnc(-c3ccoc3C)n2-c2ccccc2)c1C (stereo not drawn),–,·,·,·,·,·
Cc1cc(C(=O)N2CCC(Cc3nc(-c4cccnc4)n[nH]3)C2)nn1C (stereo not drawn),–,·,·,·,·,·
CCOc1ccc(CN2CCNC(=O)C2CC(=O)N(C)Cc2nonc2C)cc1 (stereo not drawn),–,–,–,–,50µM,–
O=C(O)c1cc2ccccc2cn1,–,–,0.32µM,·,·,·
Cn1nnc2c[n+](CC(=O)c3ccc4ccccc4c3)cc(Br)c21,–,–,–,–,56.2µM,?
O=C(c1ccoc1)N1CCC(c2n[nH]c(=O)n2Cc2ccc(F)cc2)CC1,–,·,·,·,·,·
O=C(O)Cn1cc(/C=C/[N+](=O)[O-])c2ccccc21,?,–,–,–,56µM,–
c1ccc(-c2nn3c(Cn4cnc5ccccc54)nnc3s2)cc1,7.08µM!,?,–,10µM,1.26µM,–
O=C1CCN(C(=O)COc2ccccc2)CCCC(C(=O)NCc2ccccc2)CCN1 (stereo not drawn),–,·,·,·,·,·
CC(C)(C)OC(=O)N[C@@H](CC(=O)OCc1ccccc1)C(=O)O,?,–,50µM,–,–,–
O=c1[nH]c(-c2ccc(Cl)cc2)cs1,–,–,–,–,–,·
COc1cccc(C2CCCN2Cc2cc(=O)oc3cc(OC)ccc23)c1 (stereo not drawn),45µM,·,·,·,·,·
CC(C)c1ccc(NC(=S)NCCc2c[nH]c3ccccc23)cc1,35µM,?,?,–,45µM,35µM
COc1cccc(CN(Cc2cccnc2)S(=O)(=O)c2ccc(-n3cnnn3)c(C)c2)c1OC,?,–,?,–,25µM,?
COc1cccc(C(c2sc3nc(-c4ccco4)nn3c2O)N2CCCC2)c1 (stereo not drawn),–,–,–,·,14µM,–
CCN1CCCc2cc(CN(CCN3CCOCC3)C(=S)Nc3cccc(Cl)c3)ccc21,–,?,11µM,–,?,7.1µM
Nc1cc(=O)[nH]c(=O)n1-c1ccc(Cl)cc1,–,–,–,–,–,–
CC(OC(=O)c1cc(=O)c2cc(Cl)ccc2o1)C(=O)NC1CC1 (stereo not drawn),–,·,·,·,·,·
O=C(CN1CC2CC(C1)[C@H]1CCCC(=O)N1C2)NCc1cccc(Cl)c1 (stereo partly drawn),–,·,·,·,·,·
COc1ccc(O[C@H]2COCCN(C(=O)c3ccc(OC)cc3)C2)cc1,–,·,·,·,·,·
NS(=O)(=O)c1ccc(NCc2ccccc2OCc2ccccc2F)cc1,?,–,?,–,–,–
COc1ccc2cc(CNC(=O)CNC(=O)c3cc(C)cc(C)c3)ccc2c1,–,·,·,·,·,·
COc1ccc(CNC(=O)COc2cc(O)c3c(c2)OC(C)(C)CC3=O)c(OC)c1,–,–,89µM,–,·,–
Cc1cnccc1CNC(=O)c1cc(COc2ccc3c(c2)OCO3)[nH]n1,–,·,·,·,·,·
